HepG2 viability: kills HepG2 cells in TGF-b inhibitor counter-screen; HepG2 CAGA-GFP viability, ATP luminescence, 18 h; AID 588856; Potency, µM (titrated, usually from 46.1 µM), hits mostly cytotoxic; hit rate 0.76% among 410,000
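CellTiter-Glo luminescence gave cytotoxicity after 18 hours at 37 degrees C. The cells were HepG2 CAGA-GFP in 1% FBS DMEM, stimulated with 500 pg/mL TGF-beta after compound addition. %Activity was normalised to no-cell wells (complete cell-killing) and DMSO (no toxicity), and curves were fitted and classified.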
TGFb SMAD3 inh: TGF-b pathway inhibition | Potency, µM (top dose mostly 46.1 µM), actives largely listed as inhibitors | hit rate 1.2% among 410,000 | HepG2 CAGA-GFP TGF-b/SMAD3 reporter, GFP fluorescence, 18 h; TGF-beta stimulated, 500 pg/mL final; further: nearly all actives have a fitted effect of over 65% in size
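First, reporter cells (HEPG2 CAGA-GFP) rested 2 h at 37 degrees C. Next, compounds were pinned in and TGF-beta added to 500 pg/mL final. After 18 h, GFP was imaged per cell and summed per well.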
ATXN viability: reduces viability in counter-screen for ATXN expression inhibitors | Potency, µM (doses to about 56.7 µM), usual class: cytotoxic | hit rate 0.49% among 400,000 | S2 cells (HEK-293 line with an ATXN2-luciferase reporter) viability, CellTiter-Fluor protease fluorescence, 24 h; further: nearly all actives have a fitted effect of over 40% in size
HT1080 IDH1KD tx: kills HT-1080 cells with IDH1 knockdown. hit rate 2% among 360,000. Potency, µM (titrated, usually from 46.1 µM), most hits filed as cytotoxic. AID 686971. HT-1080 IDH1 knockdown viability, ATP luminescence, 48 h
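Knockdown cells (IDH1KD HT-1080) received compounds 2 h after plating at 750 cells/well and were kept 48 h at 37 °C in 5% FBS RPMI. A CellTiter-Glo luminescence read gave % activity for curve fitting.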
HT1080NT lethal: kills 2HG-producing HT-1080-NT fibrosarcoma cells; Potency, µM (titrated, usually from 46.1 µM), most hits filed as cytotoxic; hit rate 1.6% among 360,000; HT-1080-NT fibrosarcoma viability, CellTiter-Glo ATP luminescence, 48 h; AID 686970;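 further: NT is the 2HG producing partner of a matched IDH1 knockdown line; nearly all actives have a fitted effect of over 55% in size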
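A 48-hour cytotoxicity screen used HT-1080-NT cells plated 2 hours before compound delivery. ATP-based CellTiter-Glo luminescence measured viability, normalized to DMSO and no-cell controls.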
ATXN2 expr inh: inhibitors of ATXN2 expression; Potency, µM (doses to about 57 µM), usual class: inhibitors; hit rate 0.72% among 360,000; HEK-293 ATXN2-luciferase reporter, luminescence, 24 h; further: nearly all actives have a fitted effect of over 55% in size
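ATXN2-luciferase reporter cells (luciferase flanked by upstream and downstream ATXN2 gene portions) were treated 24 h at 37 °C with compounds at up to 57 uM. SteadyGlo luminescence gave expression; GF-AFC fluorescence gave viability.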
Hits are given with their value; n = inactive; u = inconclusive; x = not tested or not shown; ! = not active in a repeat; [ ] = another dose, or the depositor's remark. Sampled rows, rich in hits. Any-hit rate of the full collection: about 3.8%. The call rests on the fitted dose curve; in most records, active means well fitted curve in the direction sought with a large enough effect; inconclusive means small, poorly fitted or top-dose-only effect, or another doubt; inactive means no such curve, though single readings can be large; an effect the other way counts as inactive or inconclusive.

SMILES	HepG2 viability	TGFb SMAD3 inh	ATXN viability	HT1080 IDH1KD tx	HT1080NT lethal	ATXN2 expr inh
CCN(CC)c1nc(OCCNC(=O)Nc2ccccc2)nc(N(CC)CC)n1	n	u	n	18.4µM	20.6µM	n
Cc1cc(N2CCN(C)CC2)nc2ccc(NC(=S)NCc3cccs3)cc12	n	n	u	23µM	18µM	n
O=C(Nc1cnn(C23CC4CC(CC(C4)C2)C3)c1)c1cnn2c(C(F)(F)F)cc(-c3ccco3)nc12	n	n	u	n	n	22µM
CCc1nnc(N/N=C/c2ccccc2F)n1N	n	u	n	u	u	n
O=C(/C=C/c1cccs1)Nc1ccc(Br)cn1	n	u	u	0.18µM	0.12µM	n[11.3 µM]
Cc1ccc(C(=O)Nc2sc3c(c2C(=O)O)CCCCC3)o1	n	n	n	18µM	21µM	n
CCn1c(-c2ccccc2F)nc2cc(C(=O)N3CCNC(=O)C3CC(=O)OC)cc(NC(C)=O)c21 (configuration not stated)	x	x	n	x	x	x
CCOc1ccc(CNC(=O)c2ccc(Sc3ccc(Cl)cc3)c(NC(C)=O)c2)cc1OC	n	11µM!	u	n	n	n
CC(C)COc1ccc(CNC(=S)Nc2ccccc2)cc1Cl	13µM	11µM	n	u	n	n
CCCCCN(CCCOC)C(=O)C(CCC(=O)O)NC(=O)c1ccc(Cl)c(Cl)c1 (configuration not stated)	x	x	n	x	x	n
Cn1cc(/C=C/c2ccnc3ccccc23)c2ccccc21	n	u	x	x	x	x
CCOc1ccccc1C(=O)Nc1ccc(S(=O)(=O)Nc2onc(C)c2C)cc1	n	n	n	x	x	n
Cc1oc(-c2ccc(Cl)cc2)nc1Cn1c(=O)cc(C)c2c(C)nn(-c3cccc(F)c3)c21	n	n	n	x	x	n
COc1ccc(CC(N)c2csc(NC(=O)Nc3ccccc3C(C)(C)C)n2)cc1 (configuration not stated)	n	u	x	u	u	u
O=C(Oc1csc(=S)n1C(=O)c1ccccc1)c1ccccc1	n	n	n	n	n	n
Cc1cccc(C)c1OCc1cc(=O)n2c(-c3ccccc3)csc2n1	n	10µM	n	x	x	n
COc1cc2c(c(OC)c1OC)-c1c(cc3c(c1OC)OCO3)C[C@@H](C)[C@](C)(O)C2	x	x	n	x	x	x
Cc1ccc(/C=N/NC(=O)c2cc(-c3ccncc3)nc3ccccc23)o1	n	u	n	1.8µM	u	n
Cc1cc(-c2ccc(S(=O)(=O)Nc3ccccc3F)s2)on1	n	n	x	x	x	x
C=CCNc1c(O)cc2c(O)c1C[C@@H](C)C[C@H](OC)[C@@H](O)[C@@H](C)C=C(C)[C@H](OC(N)=O)[C@@H](OC)C=CC=C(C)C(=O)N2	x	x	x	x	x	0.77µM
O=C1NC[C@H](CCCCN2C[C@H](Cc3ccc(O)cc3)N(CCc3ccccc3)C(=O)C2=O)N(CC2CCCCC2)C1=O	x	x	u	14.6µM	n	n
O=C(/C=C/c1cn(-c2ccccc2)nc1-c1ccc2c(c1)OCCO2)NCCO	n	n	n	n	n	n
NS(=O)(=O)c1ccc(NC(=S)NC(=O)C2CCCC2)cc1	n	n	n	n	n	n
CCOc1cc(/C=N/NC(N)=O)cc(Br)c1OCc1ccccc1F	n	n	n	n	n	n
Cc1ccc(S(=O)(=O)N2CCCCC2CCNC(=O)C(=O)NCc2ccncc2)cc1 (configuration not stated)	n	n	n	n	n	n
O=C(NCCc1csc(-c2ccc(Cl)cc2)n1)c1ccco1	n	n	n	u	u	14µM!
